Test results published in the supplement of paper PMC3334620.
The full ranking holds about 33,000 sequences; the median of “E-score (-0.5 to 0.5)” is about -0.0059, and the highest 2% start at about 0.26. The entries come from a sample that favours the highest values as a whole.

biological target: T1, Cin5 (UniProt P40917); assay: PBM E-score (8-mer binding enrichment) (E-score (-0.5 to 0.5)); higher = stronger / more preferred TF binding; details: protein concentration: 100 nM; construct: GST-full length
T1 sequence: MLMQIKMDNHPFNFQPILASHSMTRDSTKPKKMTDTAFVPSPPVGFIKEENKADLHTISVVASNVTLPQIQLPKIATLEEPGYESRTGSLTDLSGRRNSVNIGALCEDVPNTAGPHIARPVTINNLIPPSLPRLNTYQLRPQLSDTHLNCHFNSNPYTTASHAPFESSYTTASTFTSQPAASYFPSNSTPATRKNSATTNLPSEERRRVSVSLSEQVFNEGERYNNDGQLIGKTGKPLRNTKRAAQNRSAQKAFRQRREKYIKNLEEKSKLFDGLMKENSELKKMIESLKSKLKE
Method: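 Universal 'all 10-mer' protein binding microarrays (Agilent AMADID 015681) probed with GST-tagged S. cerevisiae TFs (full-length or DBD) made by in vitro transcription/translation (PURExpress), about 100-200 nM. Bound TF was detected with fluorescent anti-GST. Each ungapped 8-mer (which stands for itself and its reverse complement) is scored by the PBM enrichment score (E-score), a modified Wilcoxon-Mann-Whitney statistic from -0.5 to +0.5, computed with the Universal PBM Analysis Suite. Scale: above 0.35 generally sequence-specific binding.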

Sequence	PBM E-score
GAGAACAA	0.269
ATCGCCCA	-0.11
ATTGGGTC	0.13
ATTATATC	0.197
GGTATTAA	0.064
ATATTATC	0.233
ACTATTAA	0.162
GAGAACAC	0.047
CTGGACGA	-0.129
AAATTCTC	-0.0624
CTTATTAA	0.299
ATATAAGA	0.301
ATACCATA	0.259
GGATATGA	0.0996
ACTCTTGC	-0.108
CGTATTAG	0.109
ACCGAAGA	0.0871
CGGGTGTC	-0.00474
CAATATCC	0.116
AGGCCAGA	-0.0898
AAAAATTG	-0.0306
ATCCGGAT	0.259
AGTGCCCA	0.0274
ACAGACAC	-0.0499
ACGTATTA	0.298

Sequence	PBM E-score
AATGCAAC	0.0401
CTATAATA	0.114
GTTAGTAA	0.111
CGCATCTA	0.271
CATATAAG	0.0464
CAGCGGAA	0.0943
CCAAAGAC	-0.185
AATATTCC	0.289
TATTAATA	0.297
CATACGTA	0.242
CTCGCTGA	-0.0383
TCGATGCA	0.152
AGTTACTC	0.0474
CCTTATCA	0.0994
AGTTGTTG	0.0199
AAATAGAG	-0.0761
ATCAACGA	0.0637
TAACATAA	0.317
CGCCCCAC	0.131
GAAATCAA	0.167
GCGCGCGA	0.104
ACAATACT	0.237
CAGTATAA	0.284
CTATAACA	-0.122
ACTTGTAC	0.00779

Sequence	PBM E-score
TTAGATAA	0.32
GATATACA	0.138
GCTCAAAA	-0.00649
AATGGCTC	0.0552
CAGCTTGC	-0.0574
ACGAAGAT	0.116
TAGATCAA	0.0289
GTGATCGA	0.273
ACCATCGG	-0.108
GCTACATA	0.0756
CACGTAAC	0.0354
GATATTAC	0.315
AGCTCTCC	-0.174
ACAACCTA	0.0123
AATCACCG	0.0462
GCTTACCC	0.00966
ATTTCTCA	0.0803
CGTAAGGC	-0.0166
ATTGTCTA	0.273
ATATATGG	0.24
CAATAATG	0.0624
CGCCAAAC	-0.072
GGCTTTTA	-0.223
AACCCCCC	-0.468
AAATAATC	0.17

Sequence	PBM E-score
TACAAATA	0.239
CTTACATA	0.358
CACACACA	0.0837
GCAATATA	0.185
CCGTCGCC	-0.0908
ATTGCGTA	0.287
ATATTAAC	0.28
GCGATTAA	0.209
GTTAACAA	0.17
GGTGCTTA	0.0985
AAATGAGA	0.128
ATGATATC	0.167
AGCCTAAA	-0.0722
AATGGAAC	0.103
AAGAAGTG	0.015
ATACTAAA	0.265
CCACCGGA	0.0953
CTTCAAAA	0.0157
ACGAGAGA	-0.0604
CCTGCAGG	-0.134
CAGCTTAA	0.0109
AGGATCCA	-0.0524
ACACGTTG	-0.238
AGATTACG	0.419
ATTTTCCC	0.0377

Sequence	PBM E-score
GTGCTAAA	0.00722
AAATTATT	0.183
ATACTCAG	0.258
ATTGAATA	0.277
GAGTGCGA	-0.11
ACTTTGAG	-0.126
ATCTGGGC	-0.0822
GCGCGCGC	0.306
ATGCTTGG	-0.0358
ACGTCGAT	0.105
TAATACGA	0.12
CAAGCAAG	-0.103
CATTAACG	0.0883
CGGAAATA	0.33
TATCTCCA	0.112
CTTTATTA	0.0651
CAATTCCA	0.0576
AACGTAAC	0.217
AGGGAGAC	-0.0805
GTATTACA	0.34
CATAGTAC	0.0648
AAGTAATT	0.181
CCGGAACA	0.145
CGCGCCGA	-0.124
AAAGATTA	0.249

Sequence	PBM E-score
ATTGCTTA	0.259
GGAGCTCC	-0.164
AGTGCCGC	-0.124
ATGTCAGC	0.272
CGAAGATA	0.266
CTAAGCAG	0.042
CCTGGACG	-0.179
ATGCTTCG	-0.0239
GATATCGA	0.0864
CCCACGTA	-0.0439
GAGCCGGA	-0.178
TATCGTAA	0.28
GTTCAGTA	0.0391
AATTAATA	0.341
CACGGGTA	-0.0916
ACGCATAA	0.0967
ACGAACGG	0.0374
TGATTACA	0.301
CGGCCGTC	-0.125
GTCACACA	0.0464
AACAAAAA	0.209
CATAGTAA	0.279
ACCGTTTA	-0.034
ATATAAAA	0.154
GGAAGATA	0.13

Sequence	PBM E-score
AAAATCGC	0.0818
GTTATCTA	0.131
CCCTAAGC	-0.145
AGATACAT	0.171
CCGCTTAC	0.334
CCTGCAGC	-0.0691
GGCCAACA	-0.0942
ATAGCTTA	0.154
GATCATAA	0.241
CTTATCAA	0.278
ATAACGAA	0.294
ATAAAGTG	0.149
ATGACATA	0.296
CGACATAC	0.104
CGGGGGTC	-0.417
ATTACAAG	0.131
ATAATACC	0.258
AAACAGCA	0.0422
GTATTAGA	0.234
ATACTTCA	0.129
ACAATCCA	0.209
AATTACAC	0.0804
CGCCTCTC	-0.34
CGTAAGCC	0.39
ATGTATCG	0.232

Sequence	PBM E-score
AAGCAGAT	0.128
AGTCTTAT	0.158
AAATATAA	0.203
TCGTGGAA	0.263
CTATATTA	0.325
AATTCGCG	0.0954
TAATATGA	0.262
ATGATAGC	0.269
CGCGCTTA	0.297
AAGGGCGA	-0.241
CGAATGAA	0.0154
AGTGGAAA	0.0448
CATCGTAA	0.0929
CAGACGAA	0.286
TATTACGA	0.257
CAACATAA	0.286
CCTTCCAG	-0.127
GTGACACA	0.096
GCAATACA	0.274
GACAGACA	0.16
GCTCCGCA	-0.16
CCCACACG	0.0465
ATATATAC	0.316
AGCCAGTA	-0.0197
AAGCCAAT	0.122

Sequence	PBM E-score
GTTGCTGA	0.12
AACCAAAA	0.204
GACTCCAA	-0.226
TCCATTCA	0.0889
ATTACCTG	0.113
ATGAATAG	0.148
TATAACAA	0.295
GCTATATA	0.153
AGACACCT	-0.048
AGGAATGA	0.0586
CTTATCTC	0.0536
CGGTTGCA	-0.146
GTGCAGGA	-0.0289
CCCGTTTA	0.069
CGACATCA	0.137
AAGAGTCA	-0.12
ACTAGCAA	0.00926
GAATACCA	0.207
GTACCGGA	-0.00967
CCCAGTAA	0.0641
AGCTATTG	0.01
GCCGCGAA	-0.133
ATAGATTG	0.224
TAATGACA	0.237
CAGCTTAG	0.0588

Sequence	PBM E-score
TTAGCTAA	0.343
CGCAACTC	0.103
ATATACAA	0.266
CACGGGGG	-0.401
AAGAAAAT	0.159
TATGTAAA	0.286
CTAATCAG	0.14
ATTAGTAG	0.0962
AATAGTAC	0.05
ATATATAG	0.26
GGACATCA	0.0421
ATCCGCGC	-0.0165
CGGGATTA	0.294
AACGCACT	-0.037
CAATCTCG	0.0199
ATACGAAT	0.0148
AGAAGGTG	0.0112
GTTATATA	0.271
GAAATGTA	0.143
ACCACCCT	-0.163
CTGCTTCC	-0.178
GTCACCGA	-0.12
CTAAGCAC	0.183
CTGCTATA	0.117
TAATACAA	0.232

Sequence	PBM E-score
CAACGACC	-0.0159
AAAGATAG	-0.0374
CGAAGTAG	0.00111
GGACGTCA	0.0529
CCAATATA	0.0434
GAACTAGA	-0.00859
CATTTTAC	0.263
TAATCATA	0.326
GGCATCTA	-0.0103
TAAGAACA	0.29
GCTTCTAA	-0.109
GACCGCGA	-0.129
CCTAGGGC	-0.254
CAAGCACA	-0.0819
CTGGGAAG	-0.0869
AAACTAAT	0.312
ATATAATA	0.303
CCTCAATA	-0.0429
AATAATAA	0.305
AACAAGTA	0.0249
AAATAGAT	0.297
ACGTCATG	0.228
ATAACCAG	0.0194
CGATTTAG	0.182
CGTAGTGC	-0.0666

Sequence	PBM E-score
AACTTGCG	-0.0652
AGTATCCC	0.0604
AATTATCC	0.133
ATATAACG	0.273
AGTATCAC	0.0484
ATCGATTA	0.248
GCTCCCGA	-0.217
AATATCGA	0.326
ACGTCATC	0.259
TAAAAATA	0.152
AATTGGGT	0.319
GAGCGGTA	-0.0453
ACTGGAGC	-0.253
GCCAATTA	0.155
GGACTTAA	-0.15
CCTTAGGA	0.0118
TAAAGATA	0.171
GACATTAA	0.0285
ATACAATC	0.162
AACTATAC	0.0815
ATGACGCA	0.195
AGTAATAA	0.193
AAGTAACT	0.186
TGACGTCA	0.425
ATTGTTTC	0.275

Sequence	PBM E-score
GGTTGAAA	-0.00909
CTAATCCA	0.219
AGACAATC	0.112
CTGCGAGA	-0.332
AATATATA	0.18
AGACAGAG	-0.0616
CTAAATCA	0.00062
GGTGATTA	0.213
ATATAAAG	0.137
CTATATAG	0.103
AGACGTCA	-0.00622
GGAATCAA	0.0945
CTACAAAC	0.043
CATGTAAA	-0.054
CTATACTA	0.198
CCCCGACG	-0.00202
CACCAGTG	-0.0701
AACACTCA	0.182
ATTAGATG	0.239
CAATATAA	0.295
CTATAAAC	-0.00307
GAACTGGA	0.158
CAAGAATC	0.133
CAATACTA	0.0648
AAGGCCCT	-0.136

Sequence	PBM E-score
CATTACGC	0.0481
AATTTAGA	0.0855
AGTGAGTG	-0.0867
GATAATAA	0.199
ATCTATTA	0.321
ACACCTCG	0.0498
AATGTAAC	0.117
AAAGGGCA	-0.174
ACGCTTAT	0.101
AAATATTG	0.222
TAATTATA	0.351
ACTAAGCG	0.149
AACATACT	0.0533
CGGTGGTC	-0.098
GGCGGCAA	-0.184
AAAATATC	0.189
ATCACAGA	-0.0171
AATAATTA	0.35
CATTGCAA	-0.0643
AGGAAAAG	0.0753
ATAACGCC	0.0372
CTAAGCGA	0.0261
